In the library only some 5.2% were active in any assay of this set; here they are far more common.
Sfp inh: qHTS Assay for Inhibitors of Bacillus subtilis Sfp phosphopantetheinyl transferase (PPTase). Biochemical Sfp PPTase activity, qHTS. hit rate 3.5% among 310,000. Potency, µM, for the others: largest response in the series, negative = inhibition, actives largely listed as inhibitors;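 further: the enzyme is Sfp with the accession as filed and its product quenches rhodamine fluorescence; potency means the concentration at half of the fitted maximal effect; 0% = enzyme reaction without inhibitor and -100% = no enzyme wells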
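Fluorescence-quenching assay with 15 nM Sfp, 5 uM rhodamine-CoA and 12.5 uM BHQ-2-labelled ybbR peptide in pH 7.6 Hepes/MgCl2 buffer. Enzyme was pre-incubated with compound for 15 min at room temperature. Rate was taken from the 30-min fluorescence change (525/598 nm).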
Tau fibril FP: qHTS for Inhibitors of Tau Fibril Formation, Fluorescence Polarization | Microtubule-associated protein tau (Homo sapiens), P10636 | K18 P301L tau heparin fibrillization, Alexa594 FP, 6 h | Potency, µM (series often up to 57.7 µM), for the others: at the top dose activity, negative = inhibition, most hits filed as inhibitors | hit rate 0.39% among 280,000 | AID 1468, 2008; further: potency means the concentration at half of the fitted maximal effect; nearly all actives have a fitted effect of over 55% in size
Target sequence (P10636 561-689 P618L limits assumed): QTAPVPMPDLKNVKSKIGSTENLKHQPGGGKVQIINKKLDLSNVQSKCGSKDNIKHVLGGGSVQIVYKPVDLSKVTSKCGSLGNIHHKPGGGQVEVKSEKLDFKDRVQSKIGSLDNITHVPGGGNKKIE
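Recombinant K18 P301L […], labeled with Alexa 594 at 0.24 uM over 15 uM unlabeled; heparin inducer 20 uM final; 37 C, 6 hr; FP endpoint.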
Tau ThT inhib: qHTS for Inhibitors of Tau Fibril Formation, Thioflavin T Binding; recombinant tau K18 P301L, heparin-induced fibrillization, ThT fluorescence; Microtubule-associated protein tau (Homo sapiens), P10636; Potency, µM (titrated, usually from 57.4 µM), without a hit: top-dose activity, negative = inhibition, usual class: inhibitors; hit rate 2.1% among 270,000; AID 1460, 2008; further: potency means the concentration at half of the fitted maximal effect; nearly all actives have a fitted effect of over 55% in size
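ThT emission at 510 nm, taken 1 hr after adding 30 uM dye, quantifies aggregates formed when 20 uM heparin acts on human tau K18 P301L for 6 hr at 37 C.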
Tau fluor cs: Counterscreen qHTS for Inhibitors of Tau Fibril Formation, Fluorescence Polarization; Potency, µM (titrated, usually from 57.7 µM), for the others: at the highest dose activity change, negative = decrease; hit rate 0.93% among 280,000; tau K18 P301L (four-repeat tau fragment) Alexa594 fluorescence, heparin fibrillization; further: potency means the concentration at half of the fitted maximal effect; nearly all actives have a fitted effect of over 55% in size
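Human K18 P301L tau (15 uM unlabeled plus 0.24 uM Alexa 594-labeled, final) in 100 mM sodium acetate pH 7 was mixed with compound and 20 uM heparin and incubated 6 hr at 37 C.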
FBPA coupling cs: qHTS Assay for Inhibitors of Fructose-1,6-bisphosphate Aldolase from Giardia Lamblia: Coupling assay counterscreen; coupling enzyme system counterscreen, AmpLite Red fluorescence; AID 2472, 2010; activity change, negative = inhibition, % at 58.2 µM, hits read low; hit rate 0.67% among 290,000; in the data active means activity change below about -30%
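Activity here indicates interference with the coupling reaction, not aldolase inhibition. Compounds at 57.5 uM final met coupling enzymes for 10 min at RT; substrate and AmpLite Red detection followed, with a 525/598 nm fluorescence read after 20 min.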
Active calls of the source: *; u = inconclusive; x = no result shown; ! = a repeat was not active; [ ] = another dose, or the depositor's remark. Unless noted, the call rests on the fitted dose curve; in most records, active means well fitted curve in the direction sought with a large enough effect; inconclusive means small, poorly fitted or top-dose-only effect, or another doubt; inactive means no such curve, though single readings can be large; an effect the other way counts as inactive or inconclusive. Unless noted, on the % scale 0 is the no-effect control and ±100 the full control effect.

SMILES | Sfp inh | Tau fibril FP | Tau ThT inhib | Tau fluor cs | FBPA coupling cs
Cc1ccc(OCC(=O)c2ccc(Cl)s2)c([N+](=O)[O-])n1 | 20µM* | u | 14µM* | u | -17
CC(C)CCn1c(=O)c2sccc2n2c(CCCC(=O)Nc3ccc(C(C)C)cc3)nnc12 | x | -17% | 0% | -12% | x
O=C(O)C1Cc2[nH]cnc2C(c2ccccc2O)N1 (centres undefined) | 79µM* | -2% | -6% | -2% | -1
COc1cccc(-c2nc(SCC(=O)NC3CCCC3)c(-c3ccc(C)cc3)[nH]2)c1 | x | u | -16% | 11µM*[quencher] | x
C/C(CCc1ccc2c(c1)OCO2)=N\N=C(/N)SC1CC(=O)N(c2ccccc2F)C1=O (centres undefined) | 79µM* | 3% | -5% | -7% | -8
COc1ccc(/C=N/Nc2ccccn2)cc1O | 50µM* | 9% | u | -14% | -4
Cn1c(=O)[nH]c(=O)c2c1nc(SCC(=O)O)n2CCc1ccccc1 | 45µM* | 4% | 2% | 4% | 3
CCOc1cccc2cc(-c3nnc(Nc4ccc(F)c(Cl)c4)s3)c(=O)oc12 | x | -3% | -4% | 6% | x
Cc1nn(CC(=O)NC2C(=O)N3C(C(=O)O)=C(CSc4nnnn4C)CSC23)cc1Br (centres undefined) | u | -12% | u | -7% | 0
Cc1ccc(NCC(=O)c2ccccc2)cc1Cl | 9% | -9% | u | -16% | -1
Cc1cc(C)c(-c2n[nH]c3c2C(c2ccccc2F)N(Cc2ccco2)C3=O)c(O)c1 (centres undefined) | x | 1% | u | u | x
N=C(N)n1cccn1 | 50µM* | x | x | x | x
CC(=O)N(O)CCCCCNC(=O)CCC(=O)N(O)CCCCCNC(=O)CCC(=O)N(O)CCCCCN | 45µM*! | -5% | 1% | -7% | 0
COc1cccc(CN2C(=O)c3ccccc3Sc3ccc(C(=O)NCCc4ccc(Cl)cc4)cc32)c1 | x | u | -5% | u | x
N#CC1=C(N)Oc2n[nH]c(-c3cccnc3)c2C1c1ccc([N+](=O)[O-])o1 (centres undefined) | 5% | u | 13µM* | u | 1
CCCOc1ccc(-c2nonc2NC(=O)c2oc3ccc(C)cc3c2C)cc1OCCC | x | -3% | 15% | -1% | x
Cc1cccc(NC(=O)CSc2nnc(NC(=O)CN3CCCCC3)s2)c1 | -19% | -1% | -1% | 0% | 3
C/C(=N\NC(=O)c1ccc(Br)cc1)C1C(=O)c2ccccc2C1=O | 2% | u | 4µM* | u | 1
O=C(/C=C/c1ccc(-c2ccccc2)o1)c1ccccc1 | 16µM* | 2% | 6% | 0% | -20
FC(F)Sc1ccc(NC(=S)NCC2CCCCC2)cc1 | 13% | u | -7% | 14µM*[quencher] | -5
Cc1ccc(-c2cc(-c3ccccc3Cl)c(C#N)c(N)n2)o1 | 11µM* | -9% | 32µM* | -28% | -2
COc1ccc(-c2onc(C)c2C)cc1S(=O)(=O)Nc1cc(Cl)ccc1C | x | -7% | 9% | -10% | x
Cc1noc(C)c1-c1cc(NC2CCNCC2)ncn1 | u | x | x | x | 4
O=C(Oc1ccc(F)cc1C(=O)/C=C/c1cccs1)c1cccc([N+](=O)[O-])c1 | 16% | 10% | 14µM* | u | -1
O=S(=O)(c1ccc2c(c1)CCCN2)N1CCCC2CCCCC21 (centres undefined) | -10% | 19% | -16% | u | 3
CCc1ccccc1NC(=O)/C(=C/c1ccco1)c1ccccc1 | 45µM* | -6% | u | -19% | -7
COc1cc(Cl)c(C)cc1NC(=O)NC1COc2ccccc2C1 (centres undefined) | x | u | -1% | -14% | x
